Data reported in PubChem BioAssay.
Results filed as inconclusive are left out. Calls of active or inactive are those of the source.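 The calls were made as follows, unless noted: active = binding below the plate cutoff, the plate median minus 3 SD, with a reading above zero; inconclusive = below the plate cutoff but reading exactly zero; inactive = the rest.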

What was measured:
[1] = rapamycin-like changes in RPL19A-GFP expression – cell-based, S. cerevisiae, multiplex flow cytometry, primary screen (AID 1862; in the data active = percent of DMSO control GFP below about 86%;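 also: lower values mimic rapamycin by blocking the RPL19A rise seen in DMSO cells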); conditions: S. cerevisiae RPL19A-GFP strain, flow cytometry fluorescence, 3 h; at 10 µM; stronger effect = lower value
[2] = TOR pathway GLN3 branch reporter MEP2-GFP changes – S. cerevisiae, multiplex flow cytometry, primary screen (AID 1867;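 active = GFP response, as percent of the DMSO control, above the screen-wide mean plus 3 SD, about 139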;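 also: median GFP channel fluorescence of barcode-gated MEP2-GFP cells measured by flow cytometry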); conditions: S. cerevisiae MEP2-GFP strain, 3 h, at 10 µM, stronger effect = higher value, 100% means same as DMSO wells
[3] = TOR pathway RTG branch CIT2 reporter changes – S. cerevisiae, GFP fusion, multiplex flow cytometry, primary screen (AID 1870;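 active = percent response above a set limit, the screen-wide mean plus 3 SD, cut at about 130% in these data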;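 also: barcoded CIT2-GFP strain pooled with four other GFP strains with rapamycin as positive control; median GFP fluorescence per well over plate mean of DMSO wells so 100% = DMSO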); conditions: S. cerevisiae CIT2-GFP expression, 3 h, at 10 µM, stronger effect = higher value
[4] = TOR pathway LAP4-GFP level changes – S. cerevisiae, multiplex flow cytometry, primary screen (AID 1873;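 active = GFP signal, as percent of the solvent control, above the screen mean plus 3 SD, about 149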); conditions: S. cerevisiae LAP4-GFP expression, 3 h, at 10 µM, stronger effect = higher value
[5] = yeast AGP1-GFP level changes, GLN3 branch – cell-based, multiplex flow cytometry, S. cerevisiae, primary screen (AID 1887;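 active = GFP signal above the screen-wide mean plus 3 SD, that is over about 124.5% of the solvent control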;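 also: AGP1-GFP fusion strain of S. cerevisiae within a five-strain barcoded multiplex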); conditions: 3 h, at 10 µM, stronger effect = higher value
[6] = reduced mouse 2C T cell binding to pMHC/ICAM-1 vesicles – MLPCN validation set, flow cytometry, LFA-1/ICAM-1 modulator project, pilot screen (AID 2523;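 active = response below a set limit, under 55% cells CD8-positive and vesicle-bound, and CD8 cells' 90th-percentile brightness under 279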;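 as to vesicle binding response: mean PE anti-B7-1 fluorescence of CD8+ cells relative to row control; 100% = QL9-loaded vesicles with DMSO vehicle in the same plate row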); conditions: 2C mouse CD8+ T cells, at 7 µM, stronger effect = lower value; double positive events: measured here: CD8+/vesicle+ event percentage
[7] = target: Integrin beta-1 (Homo sapiens) + Integrin alpha-4 (Homo sapiens) (UniProt P13612+P05556); experiment: alpha4beta1 integrin LIBS antibody binding reduction – U937 cells, HUTS-21 mAb, flow cytometry, validation set, VLA-4 allosteric modulator project, pilot screen (AID 2674;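 active = inhibition above 50%, about 3 SD of the validation set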;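 also: antibody binding induced by the VLA-4 ligand LDV present at three times its Kd; 0% = LDV ligand with antibody and no compound and 100% = antibody without LDV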); conditions: HUTS-21 LIBS mAb binding, at 6.7 µM, stronger effect = higher value, binding induced by LDV ligand
Chain of Integrin beta-1 (Homo sapiens) + Integrin alpha-4 (Homo sapiens) (P05556 whole entry, looked up): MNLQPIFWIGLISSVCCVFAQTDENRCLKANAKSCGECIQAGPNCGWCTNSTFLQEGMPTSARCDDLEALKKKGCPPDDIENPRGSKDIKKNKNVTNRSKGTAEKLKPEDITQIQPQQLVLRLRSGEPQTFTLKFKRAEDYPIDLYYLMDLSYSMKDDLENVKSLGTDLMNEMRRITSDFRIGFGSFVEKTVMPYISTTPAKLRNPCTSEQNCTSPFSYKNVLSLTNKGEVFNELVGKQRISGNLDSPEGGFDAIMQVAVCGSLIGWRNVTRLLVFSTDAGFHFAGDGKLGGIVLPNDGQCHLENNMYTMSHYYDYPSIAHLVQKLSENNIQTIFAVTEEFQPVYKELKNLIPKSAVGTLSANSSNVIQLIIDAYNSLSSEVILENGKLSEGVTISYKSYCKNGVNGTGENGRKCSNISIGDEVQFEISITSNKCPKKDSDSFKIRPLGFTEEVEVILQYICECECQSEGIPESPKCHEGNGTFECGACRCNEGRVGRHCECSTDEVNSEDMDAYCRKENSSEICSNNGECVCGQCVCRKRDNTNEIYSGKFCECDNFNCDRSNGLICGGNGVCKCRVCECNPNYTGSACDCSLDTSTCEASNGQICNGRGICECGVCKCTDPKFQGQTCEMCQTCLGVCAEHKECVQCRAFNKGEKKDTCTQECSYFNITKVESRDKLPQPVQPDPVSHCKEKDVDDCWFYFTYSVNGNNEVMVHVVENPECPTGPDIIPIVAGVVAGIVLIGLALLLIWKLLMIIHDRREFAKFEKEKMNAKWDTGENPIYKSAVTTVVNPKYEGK
Chain of Integrin beta-1 (Homo sapiens) + Integrin alpha-4 (Homo sapiens) (P13612 whole entry, looked up): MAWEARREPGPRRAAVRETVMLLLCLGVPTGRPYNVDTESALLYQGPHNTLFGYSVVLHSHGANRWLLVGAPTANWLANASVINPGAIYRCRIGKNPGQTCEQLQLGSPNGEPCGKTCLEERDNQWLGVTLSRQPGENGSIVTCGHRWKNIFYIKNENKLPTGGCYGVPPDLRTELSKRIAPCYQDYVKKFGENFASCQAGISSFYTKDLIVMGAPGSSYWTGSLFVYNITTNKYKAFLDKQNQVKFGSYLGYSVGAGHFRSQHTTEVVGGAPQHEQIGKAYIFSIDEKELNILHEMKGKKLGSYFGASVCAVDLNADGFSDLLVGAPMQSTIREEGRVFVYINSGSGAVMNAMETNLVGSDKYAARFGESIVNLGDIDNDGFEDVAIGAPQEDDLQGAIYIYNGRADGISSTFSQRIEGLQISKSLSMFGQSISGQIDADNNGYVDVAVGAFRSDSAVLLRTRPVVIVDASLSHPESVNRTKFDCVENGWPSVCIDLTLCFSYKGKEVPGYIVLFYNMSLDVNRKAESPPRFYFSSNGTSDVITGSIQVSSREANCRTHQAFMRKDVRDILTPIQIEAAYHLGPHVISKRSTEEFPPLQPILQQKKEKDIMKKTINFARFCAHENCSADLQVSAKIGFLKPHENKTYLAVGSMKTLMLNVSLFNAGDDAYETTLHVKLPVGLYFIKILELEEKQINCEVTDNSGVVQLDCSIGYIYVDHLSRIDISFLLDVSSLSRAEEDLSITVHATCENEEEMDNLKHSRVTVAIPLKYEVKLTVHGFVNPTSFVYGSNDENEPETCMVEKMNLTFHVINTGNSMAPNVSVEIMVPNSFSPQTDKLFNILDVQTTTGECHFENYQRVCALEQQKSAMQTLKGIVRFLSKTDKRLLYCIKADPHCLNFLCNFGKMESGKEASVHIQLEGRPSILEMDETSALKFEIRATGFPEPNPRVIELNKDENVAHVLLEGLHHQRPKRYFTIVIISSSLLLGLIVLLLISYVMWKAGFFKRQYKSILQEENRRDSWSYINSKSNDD

[8] = calorie-restriction mimetic ROS inhibitors, yeast – validation compound set, pilot screen (AID 2706;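 active = superoxide response below 65% of plate, a cut near 3 SD across the whole screen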;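 also: yeast exposed to compound for one week at 30 degrees C before staining; 100% = mean of all compound wells on the same plate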); conditions: S. cerevisiae aging, superoxide DHE fluorescence; at 10 µM, stronger effect = lower value
[9] = target: Beta-adrenergic receptor kinase 1 (Homo sapiens) (UniProt P25098); experiment: GRK2 binders displacing RNA aptamer, biochemical, validation, human GRK2, bead flow cytometry (AID 488806;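 active = aptamer binding inhibition above 30%, about 3 SD of noise from non-fluorescent compounds; inactive = inhibition at or below 30%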); conditions: bead-bound GRK2, FAM-aptamer displacement, at 10 µM, stronger effect = higher value
Chain of Beta-adrenergic receptor kinase 1 (Homo sapiens) (P25098 whole entry, looked up): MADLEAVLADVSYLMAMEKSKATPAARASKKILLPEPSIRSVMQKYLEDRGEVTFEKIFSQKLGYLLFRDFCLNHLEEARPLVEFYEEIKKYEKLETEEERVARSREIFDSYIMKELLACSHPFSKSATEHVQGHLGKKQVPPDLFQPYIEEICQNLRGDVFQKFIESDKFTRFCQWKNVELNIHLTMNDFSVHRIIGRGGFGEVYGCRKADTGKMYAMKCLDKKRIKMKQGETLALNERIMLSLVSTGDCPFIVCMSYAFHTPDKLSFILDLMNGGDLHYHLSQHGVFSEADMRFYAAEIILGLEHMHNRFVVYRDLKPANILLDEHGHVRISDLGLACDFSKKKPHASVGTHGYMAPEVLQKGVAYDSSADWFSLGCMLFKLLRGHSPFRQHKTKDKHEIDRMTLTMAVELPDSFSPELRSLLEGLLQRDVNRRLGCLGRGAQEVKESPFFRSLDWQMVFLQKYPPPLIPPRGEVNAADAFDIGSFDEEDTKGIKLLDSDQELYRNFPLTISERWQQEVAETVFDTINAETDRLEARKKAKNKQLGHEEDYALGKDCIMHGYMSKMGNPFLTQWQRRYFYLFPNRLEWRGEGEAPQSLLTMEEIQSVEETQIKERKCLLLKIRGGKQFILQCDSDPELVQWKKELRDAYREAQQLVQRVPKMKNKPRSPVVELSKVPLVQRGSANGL

[10] = target: Beta-2 adrenergic receptor (Homo sapiens) (UniProt P07550); experiment: agonist-induced loss of surface beta2AR – cell-based, FAP fluorogen, flow cytometry, validation set, pilot screen (AID 504459;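 active = percent response above 42, roughly 3 SD of non-fluorescent test compounds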;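 also: agonist-driven loss of surface beta2AR via internalization measured by FAP dye flow cytometry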); conditions: Am2.2-beta2AR cells, at 10 µM, stronger effect = higher value
Chain of Beta-2 adrenergic receptor (Homo sapiens) (P07550 whole entry, looked up): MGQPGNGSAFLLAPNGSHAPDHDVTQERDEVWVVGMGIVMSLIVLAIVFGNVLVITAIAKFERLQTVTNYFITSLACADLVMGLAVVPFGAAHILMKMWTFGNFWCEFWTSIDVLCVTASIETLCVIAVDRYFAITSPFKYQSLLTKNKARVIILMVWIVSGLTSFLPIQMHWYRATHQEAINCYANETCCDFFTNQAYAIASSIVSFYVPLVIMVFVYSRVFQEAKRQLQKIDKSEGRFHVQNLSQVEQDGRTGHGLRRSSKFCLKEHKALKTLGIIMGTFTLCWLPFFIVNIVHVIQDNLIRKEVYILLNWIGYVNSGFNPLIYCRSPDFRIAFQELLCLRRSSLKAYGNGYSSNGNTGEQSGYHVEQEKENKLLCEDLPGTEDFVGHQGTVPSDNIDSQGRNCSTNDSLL

[11] = target: AP-2 complex subunit beta (Homo sapiens) (UniProt P63010); experiment: beta-arrestin/AP2 interaction blockers – biochemical, validation set, GST-AP2 beads, flow cytometry, pilot screen (AID 504541;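 active = inhibition above 54%, about 3 SD of non-fluorescent compounds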;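 also: AP2 carries R879A mutation and is captured from E. coli lysate; bead-bound FITC arrestin peptide fluorescence measuring arrestin peptide binding to AP2; 0% = DMSO wells and 100% = excess unlabeled arrestin peptide control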); conditions: FITC arrestin peptide, at 10 µM, stronger effect = higher value, AP2 beta2 appendage fragment, R879A mutant
Chain of AP-2 complex subunit beta (Homo sapiens) (P63010 whole entry, looked up, the tested form may be a part, one chain of several): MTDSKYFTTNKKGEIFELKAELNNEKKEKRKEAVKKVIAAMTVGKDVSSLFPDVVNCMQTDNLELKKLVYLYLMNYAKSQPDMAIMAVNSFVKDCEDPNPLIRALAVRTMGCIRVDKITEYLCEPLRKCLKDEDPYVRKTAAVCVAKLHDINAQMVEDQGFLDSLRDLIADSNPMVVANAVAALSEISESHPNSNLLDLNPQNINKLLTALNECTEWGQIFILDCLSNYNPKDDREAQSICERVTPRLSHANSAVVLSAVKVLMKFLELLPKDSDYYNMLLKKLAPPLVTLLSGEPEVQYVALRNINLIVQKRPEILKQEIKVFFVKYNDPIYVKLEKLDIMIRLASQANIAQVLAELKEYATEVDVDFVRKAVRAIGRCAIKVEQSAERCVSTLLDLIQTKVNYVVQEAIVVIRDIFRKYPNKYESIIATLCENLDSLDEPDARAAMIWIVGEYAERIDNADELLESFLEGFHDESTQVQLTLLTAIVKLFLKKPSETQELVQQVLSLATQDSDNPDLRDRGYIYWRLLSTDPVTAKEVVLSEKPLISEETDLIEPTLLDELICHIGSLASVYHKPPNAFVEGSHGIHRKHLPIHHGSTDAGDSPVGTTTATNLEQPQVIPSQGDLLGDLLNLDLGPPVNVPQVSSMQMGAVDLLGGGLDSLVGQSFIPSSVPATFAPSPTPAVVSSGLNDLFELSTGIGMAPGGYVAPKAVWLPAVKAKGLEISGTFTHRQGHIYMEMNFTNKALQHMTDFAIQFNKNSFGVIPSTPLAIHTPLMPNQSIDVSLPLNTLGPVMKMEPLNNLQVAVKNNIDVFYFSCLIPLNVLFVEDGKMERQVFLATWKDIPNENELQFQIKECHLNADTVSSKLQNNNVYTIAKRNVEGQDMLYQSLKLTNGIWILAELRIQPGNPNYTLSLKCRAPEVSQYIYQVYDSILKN

[12] = cytosolic pH regulators acting via V-ATPase – S. cerevisiae, pHLuorin, HTS validation (AID 504600; in the data active = response above about 15%;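 also: plate controls were DMSO for no effect and reference compound for full effect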); conditions: V-ATPase proton transport, at 10 µM, stronger effect = higher value
[13] = system: anti-desmoglein-3 scFv antibody binding to human DSG3; experiment: blockers of pathogenic pemphigus antibody–desmoglein-3 binding – biochemical, validation compound set, bead-based, flow cytometry, pilot screen (AID 588368); conditions: Protein G beads, DSG3-Fc, scFv-GFP binding, at 10 µM, stronger effect = lower value;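 also: signal is the median channel fluorescence of bead-bound GFP antibody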
[14] = Nile Red efflux blockade in pump-expressing yeast – validation compound set, multiplex, phenotypic, pilot screen (AID 588506;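 active = efflux inhibition above 0.42, the validation set average plus 4 SD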;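 also: Nile Red retained in cells so higher fluorescence means more efflux inhibition; 0 = negative control wells and 1 = enniatin B 25 µM full block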); conditions: S. cerevisiae pump-expressing triplex, Nile Red efflux flow cytometry; at 10 µM; stronger effect = higher value; the pumps come from Candida albicans
[15] = target: ATP-binding cassette sub-family B member 6 (Homo sapiens) (UniProt Q9NP58); experiment: blockers of ABCB6-driven porphyrin uptake – K562-ABCB6 cells, flow cytometry, validation set, pilot screen (AID 588550;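 active = inhibition above the screen-wide mean plus 3 SD, about 51%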;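 also: 0% = DMSO wells and 100% = benzethonium chloride 70 µM positive control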); conditions: K562-ABCB6 porphyrin accumulation, 1 h, at 10 µM, stronger effect = higher value
Chain of ATP-binding cassette sub-family B member 6 (Homo sapiens) (Q9NP58 whole entry, looked up): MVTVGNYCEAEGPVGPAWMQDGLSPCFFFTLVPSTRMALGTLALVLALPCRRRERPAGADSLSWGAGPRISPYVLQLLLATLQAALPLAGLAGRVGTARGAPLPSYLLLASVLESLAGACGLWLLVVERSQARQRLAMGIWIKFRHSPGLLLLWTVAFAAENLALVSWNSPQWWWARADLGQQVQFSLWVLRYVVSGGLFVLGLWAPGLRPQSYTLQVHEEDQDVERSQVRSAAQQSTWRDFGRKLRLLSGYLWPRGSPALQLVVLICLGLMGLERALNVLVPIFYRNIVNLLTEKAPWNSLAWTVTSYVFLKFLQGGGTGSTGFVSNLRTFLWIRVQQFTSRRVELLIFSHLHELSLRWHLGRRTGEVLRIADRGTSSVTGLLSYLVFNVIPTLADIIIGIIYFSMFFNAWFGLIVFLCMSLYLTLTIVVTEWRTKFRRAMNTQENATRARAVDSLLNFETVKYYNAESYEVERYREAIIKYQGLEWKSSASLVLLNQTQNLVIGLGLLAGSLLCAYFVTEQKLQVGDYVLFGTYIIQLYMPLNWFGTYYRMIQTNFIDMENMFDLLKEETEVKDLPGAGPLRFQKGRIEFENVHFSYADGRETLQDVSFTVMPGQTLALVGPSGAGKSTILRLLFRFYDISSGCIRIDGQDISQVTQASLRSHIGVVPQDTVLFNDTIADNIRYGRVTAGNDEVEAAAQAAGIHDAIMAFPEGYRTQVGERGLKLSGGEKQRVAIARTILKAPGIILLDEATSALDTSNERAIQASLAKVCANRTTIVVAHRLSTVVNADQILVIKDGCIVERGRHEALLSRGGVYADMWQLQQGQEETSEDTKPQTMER

[16] = AML differentiation inducers, ER-HoxA9 marrow cells – cell-based, GFP/MAC1 double positive, flow cytometry, validation set, primary screen (AID 588685;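 active = differentiation response of at least 50%, scaled between solvent and reference control, from cells with both markers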;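 also: compound exposure lasts four days before antibody staining and flow analysis; 0% = DMSO wells and 100% = 5 µM fulvestrant positive control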); conditions: stronger effect = higher value, normalized: vehicle 0, fulvestrant 100
[17] = hit retest on RPL19A-GFP reporter strain – cell-based, S. cerevisiae, flow cytometry, cherry picks, mother/daughter gates, confirmation (AID 2270;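 active = GFP response below 50% of the DMSO control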); conditions: 3 h, at 10 µM, stronger effect = lower value, 100 = same GFP as DMSO wells
[18] = yeast TOR pathway reporter LAP4-GFP change – cell-based, cherry picks, flow cytometry, mother/daughter gates, confirmation (AID 2271;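 active = GFP response above 150% of the DMSO control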;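 also: ratio of sample to DMSO plate mean so 100% equals DMSO level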); conditions: S. cerevisiae LAP4-GFP strain, 3 h, at 10 µM, stronger effect = higher value, 100 means same as DMSO control
[19] = TOR pathway reporter MEP2-GFP, retest of hits – S. cerevisiae, flow cytometry GFP, cherry picks, confirmation (AID 2272;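 active = GFP response above 150% of the DMSO control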;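 also: ratio of well signal to plate DMSO mean so 100% equals DMSO level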); conditions: S. cerevisiae MEP2-GFP strain, 3 h, at 10 µM, stronger effect = higher value
[20] = TOR pathway CIT2 reporter hit retest – S. cerevisiae, GFP fusion, cherry picks, mother/daughter gates, confirmation (AID 2274;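 active = GFP response above 150% of the DMSO level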); conditions: S. cerevisiae CIT2-GFP strain, flow cytometry, 3 h, at 10 µM, stronger effect = higher value
[21] = measured here: daughter cell gate
[22] = measured here: mother cell gate

CN(C)CCCN1c2ccccc2CCc2ccc(Cl)cc21
inactive: percent of DMSO control GFP [1] 100% | GFP response vs DMSO [2] 99.7% | percent response of DMSO control [3] 101% | GFP response vs DMSO [4] 98% | GFP response, % of DMSO [5] 97.1% | inhibition [7] 12.3% | superoxide response (% of plate) [8] 97.5% | aptamer binding inhibition [9] -3% | response [10] 38.7% | inhibition [11] -2% | response [12] -7.85% | binding (% of control) [13] 112% | inhibition [15] 18% | differentiation response [16] -10.4%
65%: double positive events [6]
active: efflux inhibition (fraction of control) [14] 0.51

COc1ccc(-c2nc(C)c(C(C)=O)n2O)cc1OC
inactive: percent of DMSO control GFP [1] 92.6% | GFP response vs DMSO [2] 106% | percent response of DMSO control [3] 114% | GFP response vs DMSO [4] 78.1% | vesicle binding response [6] 110% | inhibition [7] 5.49% | superoxide response (% of plate) [8] 97.4% | aptamer binding inhibition [9] 2% | response [10] -10.4% | inhibition [11] -13.1% | response [12] 1.53% | binding (% of control) [13] 103% | efflux inhibition (fraction of control) [14] 0.01 | inhibition [15] 11% | differentiation response [16] 0%
52.4%: double positive events [6]

OC[C@@H](O)[C@@H](O[C@H]1O[C@H](CO)[C@@H](O)[C@H](O)[C@H]1O)[C@H](O)[C@@H](O)CO
65%: double positive events [6]
active: efflux inhibition (fraction of control) [14] 0.8
inactive: percent of DMSO control GFP [1] 102% | GFP response vs DMSO [2] 103% | percent response of DMSO control [3] 88.4% | GFP response vs DMSO [4] 92% | GFP response, % of DMSO [5] 95% | vesicle binding response [6] 208% | aptamer binding inhibition [9] 0% | response [10] -1.29% | inhibition [11] 13.8% | response [12] -1.56% | binding (% of control) [13] 102% | inhibition [15] -1% | differentiation response [16] 20.8%

Nc1nc2c(ncn2COCCO)c(=O)[nH]1
101%: GFP response vs DMSO [17, 21]
inactive: GFP response vs DMSO [2] 123% | percent response of DMSO control [3] 103% | GFP response vs DMSO [4] 74.8% | GFP response vs DMSO [17] 100% | GFP response relative to DMSO [18] 101% | GFP response vs DMSO [19] 99.5% | GFP response, % of DMSO [20] 101% | vesicle binding response [6] 154% | inhibition [7] 16.2% | superoxide response (% of plate) [8] 83.2% | aptamer binding inhibition [9] 6% | response [10] -6.98% | inhibition [11] -5.88% | response [12] 0.6% | binding (% of control) [13] 107% | efflux inhibition (fraction of control) [14] -0.09 | inhibition [15] 0% | differentiation response [16] -4.91%
104%: GFP response, % of DMSO [20, 21]
100%: GFP response vs DMSO [17, 22] | GFP response relative to DMSO ([18]; measured here: mother cell gate response) | GFP response, % of DMSO [20, 22]
active: percent of DMSO control GFP [1] 78.1%
97.9%: GFP response relative to DMSO ([18]; measured here: daughter cell gate response)
63.1%: double positive events [6]

CCN1CCN(C(=O)N[C@@H](C(=O)N[C@@H]2C(=O)N3[C@@H]2SC(C)(C)[C@@H]3C(=O)O)c2ccccc2)C(=O)C1=O
inactive: percent of DMSO control GFP [1] 94.4% | GFP response vs DMSO [2] 122% | percent response of DMSO control [3] 103% | GFP response vs DMSO [4] 74.3% | vesicle binding response [6] 138% | inhibition [7] -5.18% | superoxide response (% of plate) [8] 109% | aptamer binding inhibition [9] 2% | response [10] -5.92% | inhibition [11] 3.29% | response [12] 1.38% | binding (% of control) [13] 103% | efflux inhibition (fraction of control) [14] 0.16 | inhibition [15] 7% | differentiation response [16] 3.28%
69.1%: double positive events [6]

Cc1cc(-c2ccccc2)nnc1NCCN1CCOCC1
active: aptamer binding inhibition [9] 32%
inactive: percent of DMSO control GFP [1] 102% | GFP response vs DMSO [2] 114% | percent response of DMSO control [3] 93.9% | GFP response vs DMSO [4] 74.3% | vesicle binding response [6] 223% | inhibition [7] 0.64% | superoxide response (% of plate) [8] 94.8% | response [10] 2.57% | inhibition [11] -1.22% | response [12] -0.98% | binding (% of control) [13] 109% | efflux inhibition (fraction of control) [14] 0 | inhibition [15] 19% | differentiation response [16] 4.09%
67.8%: double positive events [6]

Cc1cc(C(C)(C)C)cc(C)c1CC1=NCCN1
inactive: percent of DMSO control GFP [1] 93.7% | GFP response vs DMSO [2] 133% | percent response of DMSO control [3] 96.6% | GFP response vs DMSO [4] 77.6% | vesicle binding response [6] 214% | inhibition [7] 18.1% | superoxide response (% of plate) [8] 104% | aptamer binding inhibition [9] 1% | response [10] -5.36% | inhibition [11] 5.97% | response [12] -7.49% | binding (% of control) [13] 98.5% | efflux inhibition (fraction of control) [14] 0.12 | inhibition [15] 10% | differentiation response [16] 2.46%
62.8%: double positive events [6]

CC[C@H]1OC(=O)[C@H](C)[C@@H](O[C@H]2C[C@@](C)(OC)[C@@H](O)[C@H](C)O2)[C@H](C)[C@@H](O[C@@H]2O[C@H](C)C[C@H](N(C)C)[C@H]2O)[C@](C)(O)C[C@@H](C)[C@@H]2N[C@@H](COCCOC)O[C@H]([C@H]2C)[C@]1(C)O
active: response [12] 32.7%
inactive: percent of DMSO control GFP [1] 95% | GFP response vs DMSO [2] 130% | percent response of DMSO control [3] 95.2% | GFP response vs DMSO [4] 79.2% | vesicle binding response [6] 137% | inhibition [7] 6.46% | superoxide response (% of plate) [8] 106% | aptamer binding inhibition [9] 29% | response [10] -13.2% | inhibition [11] -5.27% | binding (% of control) [13] 103% | efflux inhibition (fraction of control) [14] -0.31 | inhibition [15] 8% | differentiation response [16] -4.91%
63.9%: double positive events [6]

Cc1c(OC(=O)CNC(=O)OC(C)(C)C)ccc2c3c(c(=O)oc12)CCC3
inactive: percent of DMSO control GFP [1] 93.3% | GFP response vs DMSO [2] 123% | percent response of DMSO control [3] 90% | GFP response vs DMSO [4] 80.3% | vesicle binding response [6] 210% | inhibition [7] 9.37% | superoxide response (% of plate) [8] 101% | aptamer binding inhibition [9] -1% | response [10] -1.96% | inhibition [11] 4.15% | response [12] 0.35% | binding (% of control) [13] 107% | efflux inhibition (fraction of control) [14] 0.01 | inhibition [15] 1% | differentiation response [16] 0%
60.3%: double positive events [6]

COc1ccc(NC(=O)C2CSC3c4ccccc4C(=O)N23)cc1 (centres undefined)
inactive: percent of DMSO control GFP [1] 101% | GFP response vs DMSO [2] 104% | percent response of DMSO control [3] 96.5% | GFP response vs DMSO [4] 105% | GFP response, % of DMSO [5] 98.8% | inhibition [7] 0.25% | superoxide response (% of plate) [8] 99.1% | aptamer binding inhibition [9] 0% | response [10] 7.07% | inhibition [11] -0.6% | response [12] 4.39% | binding (% of control) [13] 98.7% | efflux inhibition (fraction of control) [14] -0.1 | inhibition [15] -2% | differentiation response [16] -0.18%
77.8%: double positive events [6]
